Among all 69,000 compounds or so, about 950 (1.4%) showed an effect of 50% or more. The sample as a whole holds a higher share of strong results than the screen did.
System: Mycobacterium tuberculosis
Experiment: Cornell M. t heat shock assay; further: in the data most compounds retested in dose-response had high values
Assay type: functional, organism-based
Design: dose or concentration left out as unconfirmed

Compound	Percent Effect [%]
COc1ccc(CNC(C)Cn2cccn2)cc1OC (stereo not given)	-13.02
CS(=O)(=O)NCC1CCCCN1Cc1ccccc1C#N (stereo not given)	-5.634
CC1CCN(C(=O)[C@@H]2C[C@@H]3CCN(Cc4nccs4)C[C@H]3O2)CC1.O=C(O)C(F)(F)F	11.99
CC(C)c1nn(C)cc1CNC1CCOc2ccccc21.Cl (stereo not given)	-5.42
CCc1[nH]c2c(CNc3nccc(N)n3)cc(C)cc2c1C	83.04
COc1cccc(-c2nc(CNCCc3cccnc3)cs2)c1	-0.6336
Cn1ccnc1CN(Cc1ccccn1)Cc1ccccc1Cl.O=C(O)CC(O)(CC(=O)O)C(=O)O	102.4
CCCn1cnnc1CNC(=O)C1COc2ccc(OC)cc2C1 (stereo not given)	-18.38
Cc1cccc(CN2CCCC3(CCC(=O)N3CCN(C)C)CC2)n1.O=C(O)C(F)(F)F.O=C(O)C(F)(F)F (stereo not given)	-9.93
Cc1noc(C)c1C(=O)NCc1ccnc(OCC(F)(F)F)c1	0.8028
Cc1ccc(CN2CC[C@@H](NC(=O)c3cccnc3)[C@H](O)C2)o1	8.326
COCCOc1ccc(NC(=O)C2CC(=O)N(C)C2)cn1 (stereo not given)	4.167
c1[nH]c(CC2CCCC2)nc1CN1CCCC2(CCOC2)C1 (stereo not given)	-0.6443
Cc1cc(=O)n(CC(=O)Nc2ccc(Cl)cc2)nc1C	-4.62
COCCCNC(=O)c1cc(-c2cnc(N(C)C)nc2)cn1CC1CC1.O=C(O)C(F)(F)F	0.3583
CCc1cc(NCCc2cnccn2)n2nc(C)c(C)c2n1	78.14
O=C(O)C(F)(F)F.O=C(O)C(F)(F)F.c1ccc(N2CCC3(COCCN(Cc4cccs4)C3)C2)nc1 (stereo not given)	0.5206
Cc1nc(CN2CCC23CCN(C(=O)c2ccco2)CC3)cs1	-3.59
O=S(=O)(CCN1CCCC1Cn1cccn1)c1ccccc1 (stereo not given)	15.63
CC(C)[C@H](N)CC(=O)Nc1nc(-c2cnc(N3CCOCC3)nc2)cs1.Cl	-24.08

Compound	Percent Effect [%]
CN(C)[C@@H]1CN(Cc2ccccc2O)C[C@H]1c1cn(C)c2ccccc12.Cl	12.04
Cc1nc(CN2CCCC(N(C)CCCc3ccccc3)C2)no1 (stereo not given)	-1.488
O=C1CCCC2=C1C(c1ccccc1F)Nc1nonc1N2 (stereo not given)	-20.35
CCn1c(CN(C)Cc2cnc(C)s2)nc2cc(F)ccc21	-9.437
COC[C@]12COC[C@H]1CN(Cc1ccc3c(c1)OCO3)C2.O=C(O)C(F)(F)F	-2.808
CN1Cc2ccccc2N(CC(O)C(F)(F)F)CCC1=O (stereo not given)	42.32
Cc1ncsc1C(=O)N1CCCCC1c1cc2nc(C)c(C)c(O)n2n1 (stereo not given)	-18.91
CC(C)CN1C(=O)C2(CCN(Cc3ccc(F)cc3)C2)c2ccccc21 (stereo not given)	17.34
CCc1nnc2n1CC(CNCC1CCCC1)CC2 (stereo not given)	-14.79
Cc1ccc(C(=O)N2Cc3c(CN4CCCCC4)nn(C)c3C2)cc1F.O=C(O)C(F)(F)F	-32.35
Cn1cc(C[C@H]2[C@H](O)CCN2CC2CC2)cn1.O=C(O)C(F)(F)F	6.686
CN1CCN(Cc2cn3c(n2)CN(Cc2cccc(F)c2)CC3)CC1.O=C(O)C(F)(F)F.O=C(O)C(F)(F)F.O=C(O)C(F)(F)F	-2.625
CCOC(=O)N1CCC2(CC1)N=C(CCC(C)C)NC2=O	12.74
NC(=O)NC(=O)CCN1CCCN(c2nccs2)CC1	91.9
CCn1ncc(CN2CCc3c(nc(-c4cccnc4)[nH]c3=O)C2)c1C	-178.1
Cn1cc(-c2nc(CN3CCc4c(ncn4C4CC4)C3)cs2)cn1	19.08
CCOC1COC2(CCN(Cc3cccc(F)c3)CC2)C1.O=C(O)C(F)(F)F (stereo not given)	-9.066
Cc1cnn(CC2CN(c3cnc4ccccc4n3)CCO2)c1 (stereo not given)	103.1
CS(=O)(=O)N1CC(=O)N(CCCc2ccccc2)CC(O)C1 (stereo not given)	-9.009
CCOC(C)C(=O)NCCNS(C)(=O)=O (stereo not given)	69.12

Compound	Percent Effect [%]
COCCNC(=O)[C@@]12CCO[C@@H]1CCN(Cc1cc(C)on1)C2.O=C(O)C(F)(F)F	-5.953
CC(C)Cc1ncc2c(n1)CN(c1nccc(NC(C)C)n1)C2	83.11
CC(C)N1CCCC(CN(C)c2ccc(Cn3ccnc3)cn2)C1 (stereo not given)	-4.084
Cc1ncc(CN(Cc2ccccn2)Cc2ccccc2Cl)n1C.O=C(O)CC(O)(CC(=O)O)C(=O)O	34.76
CCCNC(=O)Cn1c(-n2nc(C)cc2C)nc(CCC)cc1=O	96.63
CC/N=c1\nc(NCC)nc2n1C(O)(Nc1cccc(C)c1C)CS2 (stereo not given)	59.58
CC(C)(C#N)C(=O)Nc1nccn1Cc1ccc(Br)cc1	102.4
COCC(=O)N1CCN(CCn2cccn2)c2nc(C)ccc2C1.O=C(O)C(F)(F)F	-7.36
Cn1cc(-c2ncc3c(c2C(=O)O)CCN(Cc2ccccn2)C3)cn1.O=C(O)C(F)(F)F.O=C(O)C(F)(F)F	44.96
O=C(O)C(F)(F)F.O=C(O)C(F)(F)F.O=S(=O)(c1cccnc1)N1C[C@H]2CCC[C@@]2(COc2ccccn2)C1	-13.75
CS(=O)(=O)CC(=O)N1C[C@@H]2CN(Cc3ccoc3)CCO[C@@H]2C1	-0.05269
CCC(C)(N)c1nc(C(C)C)cc(=O)[nH]1.Cl (stereo not given)	7.893
O=C(CC1CC1)N1CCn2cc(Cn3cccn3)nc2C1.O=C(O)C(F)(F)F	-0.6568
CN(C)C(=O)N1CCN(Cc2cnn(C)c2)CC2(CNC(=O)C2)C1.O=C(O)C(F)(F)F (stereo not given)	0.6854
CC1=N[C@@]2(CC[C@@H]3CN(Cc4ccc(C)cc4)C[C@@H]32)C(=O)N1CC1CC1.O=C(O)C(F)(F)F	0.8614
COc1ccc(C(C)=O)cc1CN1CCn2cccc2C1C (stereo not given)	9.9
O=C(O)C(F)(F)F.O=C(O)C(F)(F)F.c1ccc(OC[C@]23COC[C@H]2CN(C2CCOCC2)C3)nc1	-7.98
COc1ccccc1CNC(=O)C1=NN(c2ccc(C)cc2)C(=O)CN1	73.51
CCCC(=O)N(CCCN1CCOCC1)c1nc2c(Cl)cccc2s1.Cl	25.9
COCCNC(=O)C(C)N1CCN(C)CC1.O=C(O)C(=O)O (stereo not given)	1.358

Reference: ChEMBL document CHEMBL3988442, “University of Dundee, Small-Polar-MMV Screening Library” (2021)
